Here are results for 10 compounds from PubChem BioAssay AID485272 (The Scripps Research Institute Molecular Screening Center, 2010).

SMILES strings stand for the structures. Hit rate of the full screen: of about 330,000 compounds, about 1,300 (0.39%) were called active. The full list was thinned out, with actives kept by preference. Unmarked numbers belong to inactive results.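 The calls were made as follows: active = percent inhibition above a cutoff equal to the mean of all tested compounds plus 3 SD (cut at about 15% in these data); inactive = the rest.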

For the experiment, the target named is Protein-arginine deiminase type-4 (Homo sapiens) (UniProt Q9UM07). The experiment in a line: protein arginine deiminase 4 enzyme blockade – biochemical, fluorescence polarization, 1536-well format, primary screen (AID 485272).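 Also: 0% = PAD4 with RCA probe and DMSO and 100% = probe without PAD4.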 The conditions noted are these: recombinant PAD4, RCA probe fluorescence polarization; at 6.36 µM; hits give high values.
Sequence of Protein-arginine deiminase type-4 (Homo sapiens) (Q9UM07 whole entry, looked up): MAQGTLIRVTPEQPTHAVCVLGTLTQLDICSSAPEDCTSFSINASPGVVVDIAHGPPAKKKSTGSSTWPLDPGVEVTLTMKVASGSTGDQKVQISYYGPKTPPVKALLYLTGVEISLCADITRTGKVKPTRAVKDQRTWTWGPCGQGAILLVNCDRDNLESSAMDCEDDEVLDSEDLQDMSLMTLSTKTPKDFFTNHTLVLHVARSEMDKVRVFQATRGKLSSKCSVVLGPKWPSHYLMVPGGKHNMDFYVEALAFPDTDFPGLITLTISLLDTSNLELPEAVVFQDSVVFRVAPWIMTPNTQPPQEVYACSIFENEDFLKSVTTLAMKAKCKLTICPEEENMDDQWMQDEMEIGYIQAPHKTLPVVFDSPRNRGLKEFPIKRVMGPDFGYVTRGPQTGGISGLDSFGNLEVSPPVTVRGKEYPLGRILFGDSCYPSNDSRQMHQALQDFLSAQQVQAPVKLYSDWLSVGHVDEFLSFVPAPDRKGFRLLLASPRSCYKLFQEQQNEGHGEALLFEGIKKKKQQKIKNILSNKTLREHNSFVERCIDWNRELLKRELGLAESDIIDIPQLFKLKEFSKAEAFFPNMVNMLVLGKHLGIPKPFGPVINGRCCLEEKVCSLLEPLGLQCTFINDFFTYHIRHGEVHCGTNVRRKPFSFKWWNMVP
As for `CN1CCN(Cc2ccccc2C(F)(F)F)CC1`, the inhibition is 6.58%.

In the case of `O=C(COc1ccc2ccccc2c1)N1CCN(Cc2ccncc2)CC1`, the inhibition was 3.09%.

Consider `COc1cc(Cn2c(N)c(C(=O)NCc3ccco3)c3nc4ccccc4nc32)cc(OC)c1OC`, for which the inhibition was -2.07%.

In the case of `CC/C(=N\NC(=O)c1ccccc1O)c1c(O)n(Cc2ccccc2)c(=O)[nH]c1=O`, the inhibition is -6.35%.

Consider `CC(C)N(CC#CCC1(O)c2ccccc2-c2ccccc21)C(C)C`, for which the inhibition is 2.13%.

Consider `CCOC(=O)c1c(N)n(Cc2ccccc2)c2nc3ccccc3nc12`, for which the inhibition is 42.1% (active).

On to `COc1ccc(CN2CCN(c3ccccc3F)CC2)c(OC)c1`, for which the inhibition is -6.62%.

For the compound `COc1ccccc1C1=NCc2nnc(CSC)n2-c2ccc(Cl)cc21`, the inhibition was 21.5% (active).

Take `Cc1cccc(-n2c(O)c(C=NC34CN5CN(CN(C5)C3)C4)c(=O)[nH]c2=O)c1`: the inhibition was 6.25%.

In the case of `Cc1ccc(N2C(=O)NC(=O)C(CCc3ccncc3)(Cc3cccc(Cl)c3Cl)C2=O)cc1` (stereo not given), the inhibition was 1.57%.
